Data: ChEMBL document CHEMBL3433997, “St. Jude Leishmania screening dataset” (2016)

These molecules were tested against Solute carrier family 2, facilitated glucose transporter member 1 (Homo sapiens) (UniProt P11166) (assay: ST_JUDE_LEISH: Cytotoxicity at 2uM final concentration against transgenic Leishmania Mexicana promastigotes LmGLUT1 that are glucose transport deficient and complemented with the human glucose transporter GLUT1. Activity is measured by DNA content using SYBR green in vitro).
Assay type: functional

Chain of Solute carrier family 2, facilitated glucose transporter member 1 (Homo sapiens) (P11166 whole entry): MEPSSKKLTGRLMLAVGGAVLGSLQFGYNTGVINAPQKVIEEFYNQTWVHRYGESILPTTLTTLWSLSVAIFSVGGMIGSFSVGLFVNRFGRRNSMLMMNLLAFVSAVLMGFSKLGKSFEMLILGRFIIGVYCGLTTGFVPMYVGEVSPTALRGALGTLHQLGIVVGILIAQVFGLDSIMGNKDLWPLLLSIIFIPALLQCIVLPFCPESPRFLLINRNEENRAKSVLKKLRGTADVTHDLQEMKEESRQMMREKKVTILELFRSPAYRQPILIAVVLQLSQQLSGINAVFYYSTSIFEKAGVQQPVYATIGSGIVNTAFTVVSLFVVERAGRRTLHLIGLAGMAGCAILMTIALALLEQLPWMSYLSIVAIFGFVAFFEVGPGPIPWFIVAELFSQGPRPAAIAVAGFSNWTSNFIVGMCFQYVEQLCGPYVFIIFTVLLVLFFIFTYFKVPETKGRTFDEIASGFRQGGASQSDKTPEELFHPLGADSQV

Row | SMILES | inhibition [%]
1 | CC(C)N(Cc1cnc(N)c(C#N)n1)c1ccc(Cl)c(Cl)c1 | 3.62
2 | CC(C)(CN)c1cc(-c2ccc(Cl)c(O)c2)c(-c2ccncc2)o1 | 0.01
3 | Cc1ccc2nc(C)cc(N/N=C/c3cccc([N+](=O)[O-])c3)c2c1 | 4.41
4 | CC(C)c1ccc2oc(-c3ccc(NC(=O)c4ccc([N+](=O)[O-])o4)cc3)nc2c1 | 10.9
5 | COc1ccc(-c2cnc(N)c(-c3ccc(C(N)=O)cc3)c2)cc1OC | 3.97
6 | S=C(NCCCCCN1CCC(c2c[nH]c3ccccc23)CC1)Nc1cc(Cl)cc(Cl)c1 | 0.38
7 | Cc1cccc2nc(-c3ccc(-c4cccc(NC(=O)CCc5c[nH]cn5)c4)s3)[nH]c12 | 3.85
8 | CN1CCN(CCCN(Cc2csc(-c3ccc(CNCc4ccccc4)cc3)n2)C(=O)c2cc(F)cc(F)c2)CC1 | 4.63
9 | CC(O)CNc1nc2ccccc2n1CC(=O)Nc1cccc(C(=O)Nc2cccc(C(F)(F)F)c2)c1 (centres undefined) | 1.41
10 | Cn1cc(Br)c(-c2cccc(Nc3ccnc4cc(-c5nccs5)ccc34)c2)n1 | 3.67
11 | CC(C)(C)c1ccc2[nH]c(-c3ccc(/C=C/C(=O)NCc4cccc(C(F)(F)F)c4)cc3)nc2c1 | 3.32
12 | CCCCCCC(C)c1cc(OCCN(CC)CC)c2c(c1)OC(C)(C)C=C2c1ccncc1 (centres undefined) | -0.93
13 | COc1ccc2nccc([C@@H](O)CN3CCC(NCc4cc5cc(C)ccc5s4)CC3)c2c1 | 31.5
14 | O=C(NCc1ccc(Cl)c(Cl)c1)c1ccc(C2CCCN(Cc3ccc4[nH]cnc4c3)C2)cc1 (centres undefined) | 5
15 | CS(=O)(=O)c1ccc(CCNCc2ccc(-c3cccc(-c4nc5ccccc5[nH]4)c3)cc2)cc1 | 1.41
16 | COc1cccc(Nc2nc(N)c3ccccc3n2)c1 | 22.4
17 | CCCNC(=O)c1cncc(-c2ccc(CNC3Cc4ccccc4C3)cc2)c1 | 0
18 | CCN(Cc1ccc(-c2ccc(C(F)(F)F)cc2)cc1)C(=O)Cn1c(SCc2cccc(F)c2F)cc(=O)c2cc(CN3CCCCC3)ccc21 | 0.46
19 | Cc1ccc(Nc2c3ccccc3nc3ccc(C)cc23)cc1 | 4.86
20 | CC1(C)NC(N)=NC(=N)N1OCCCc1ccc(Cl)cc1Cl | 2.76

Row | SMILES | inhibition [%]
21 | OCC1CCN(Cc2cccc(-c3ccc(-c4nc5cc(C(F)(F)F)ccc5[nH]4)cc3)c2)CC1 | 1.05
22 | COc1ccc(Nc2nccc(N3CCC(NC(=O)C(C)c4ccc(Cl)cc4)C3)n2)cc1 (centres undefined) | -0.18
23 | O=C(CSc1nccn1Cc1ccco1)Nc1cc(C(F)(F)F)ccc1Cl | 13.1
24 | CCOc1cc(C(=O)NCCN(C(C)C)C(C)C)ccc1-c1nc2cc(Cl)ccc2[nH]1 | 2.57
25 | O=C(NC1CCN(Cc2ccccc2)CC1)c1ccc(-c2nc3cc(Cl)c(Cl)cc3[nH]2)c(F)c1 | 10.3
26 | Cc1cc(O)c2c(c1)OC(C)(C)C=C2C1=CCN(Cc2ccccc2)CC1 | 5.82
27 | O=C(Nc1ccc(Cl)c(C(F)(F)F)c1)Nc1ccc(Cl)c(C(F)(F)F)c1 | 0.91
28 | NC(=O)c1sc(-n2cnc3ccccc32)cc1OCc1ccccc1[N+](=O)[O-] | 8.87
29 | Cc1ccc(/C=C/C(=O)NC2CCC(N3CCC(c4ccccc4C)CC3)CC2)cc1C (centres undefined) | 4.77
30 | O=C(NC1CCN(c2ccnc3cc(Cl)ccc23)C1)c1ccc(C(F)(F)F)cc1 (centres undefined) | 3.93
31 | COc1ccc(Nc2nccc(N3CCC(NC(=O)Nc4cccc(C(C)=O)c4)C3)n2)cc1 (centres undefined) | -3.73
32 | Cc1cccc2nc(-c3ccc(-c4cccc(CNC(C)C)c4)s3)[nH]c12 | 2.58
33 | Cc1cc(-c2cccc(CNCCc3ccc(Cl)cc3)c2)cnc1N | 6.5
34 | Cc1ccc2nc(Cl)c3cc(C(=O)NCCCN4CCCC4)sc3c2c1 | 8.7
35 | Cc1ccc(N2C(N)=NC(N)=NC2(C)C)cc1Cl | 11.4
36 | CCCc1cc(Cc2cnc(N)nc2N)cc(CCC)c1OC | 4.11
37 | CC(C)(C)c1cc2cc(Nc3ccnc4cc(-c5nccs5)ccc34)ccc2[nH]1 | 6.8
38 | COc1ccc(O)c(C(=O)c2cc(C(=O)NC3CCCCC3)c(=O)n(C3CCCCC3)c2)c1 | 5.33
39 | CCN(CC)CCOc1ccc(C(O)(C#CC(O)(c2ccc(C)cc2)c2ccc(OCCN(CC)CC)cc2)c2ccc(C)cc2)cc1 (centres undefined) | 7.79
